Calls of active or inactive are those of the source. The calls were made as follows: active = hit-call score of the fitted dose curve at least 0.9, where 1 is the maximum; inactive = score below 0.9.

Assay [1] addresses Nuclear respiratory factor 1 (Homo sapiens) (UniProt Q16656). Kind of assay: ATG_NRF1_CIS: Attagene CIS-FACTORIAL HepG2 Assay for human Nuclear Respiratory Factor 1 (NRF1) Orphan Gene (AID 2282987). Particulars: HepG2 NRF1 cis-element reporter, Attagene multiplex; actives raise or lower the signal. An outline of the steps:
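Human hepatoma HepG2 cells carrying transfected promoter-regulated reporter units were incubated with test chemicals for 24 h. Reporter transcripts were measured by RT-PCR plus capillary electrophoresis, and endpoints derived by bidirectional fitting with DMSO as baseline.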

Assay [2] is described as follows: ATG_NFI_CIS: Attagene CIS-FACTORIAL HepG2 Assay for human Nuclear Factor I (NFI) (AID 2282989). Particulars: HepG2 cis-regulatory reporter, NFI response element transcription; actives raise or lower the signal. An outline of the steps: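 Read-out: reporter mRNA via RT-PCR plus capillary electrophoresis with fluorescence detection. Transiently transfected HepG2 (endogenous TF activity on cis promoters), 24 h compound exposure; gain or loss of signal fitted against DMSO.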

Assay [3] deals with Myc proto-oncogene protein (Homo sapiens) (UniProt P01106). Kind of assay: ATG_Myc_CIS: Attagene CIS-FACTORIAL HepG2 Assay for human Myelocytomatosis (Myc) Proto-Oncogene Transcription Factor (AID 2282990). The conditions noted are these: HepG2, Attagene cis-reporter transcription factor activity; actives raise or lower the signal. An outline of the steps: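 Transiently transfected HepG2 cells bearing cis-promoter reporter units for endogenous transcription factors; 24 h exposure. Reporter mRNA measured by RT-PCR, 6-FAM primer extension, HpaI cut and capillary electrophoresis; bidirectional fit relative to DMSO.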

A short description of assay [4]: ATG_NRF2_ARE_CIS: Attagene CIS-FACTORIAL HepG2 Assay for human Nuclear Factor Erythroid 2 Related Factor 2 (NFR2) response to Antioxidant Response Elements (ARE) (AID 2282992).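 As to AC50: reporter mRNA level measured by RT-PCR and capillary electrophoresis fluorescence.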 Particulars: HepG2 Attagene ARE/NRF2 reporter, transcription factor activity; actives raise or lower the signal. An outline of the steps:
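HepG2 cells transiently transfected with multiplexed cis-element reporter constructs, 24 h after chemical dosing; reporter mRNA quantified by RT-PCR, fluorescent primer extension, HpaI digestion and capillary electrophoresis. Bidirectional fit relative to DMSO.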

A short description of assay [5]: ATG_Oct_MLP_CIS: Attagene CIS-FACTORIAL HepG2 Assay for human Octamer-Binding Transcription Factor (Oct) (AID 2282993). The conditions noted are these: HepG2 Attagene cis-factorial Oct reporter, mRNA; actives raise or lower the signal. An outline of the steps:
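Read-out: reporter mRNA via RT-PCR plus capillary electrophoresis of 6-FAM-labelled fragments. Transiently transfected HepG2, 24 h exposure, endogenous TF activity on cis elements. Gain or loss of signal fitted relative to DMSO.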

In assay [6] the target is Cellular tumor antigen p53 (Homo sapiens) (UniProt P04637). Kind of assay: ATG_p53_CIS: Attagene CIS-FACTORIAL HepG2 Assay for human p53 Transcription Factor (AID 2282994). Particulars: HepG2 p53 cis-element reporter, Attagene mRNA; actives raise or lower the signal. The method in brief:
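HepG2 cells transiently transfected with cis-regulated multiple reporter transcription units, dosed 24 h. Reporter mRNA measured by RT-PCR, 6-FAM primer extension, HpaI digestion and capillary electrophoresis; bidirectional fit relative to DMSO.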

Assay [7] in a line: BSK_3C_uPAR: BioMAP Diversity Plus: 3C Assay for Urokinase-type plasminogen activator receptor (uPAR) Biomarker Activity (AID 2282998). Particulars: BioMAP 3C HUVEC, uPAR biomarker ELISA; actives raise or lower the signal. An outline of the steps: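 HUVEC primary cells; 24 h post-dose; uPAR by ELISA; gain or loss of signal fitted bidirectionally vs DMSO baseline.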
Assay [8] can be described thus: BSK_3C_VCAM1: BioMAP Diversity Plus: 3C Assay for Vascular cell adhesion molecule 1 (VCAM1) Biomarker Activity (AID 2282999). The conditions noted are these: BioMAP 3C HUVEC, VCAM1 ELISA, cytokine-stimulated; actives raise or lower the signal. The method in brief:
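Human umbilical vein endothelial cells (3C system), biomarker read by ELISA 24 h after dosing; bidirectional fit against DMSO baseline. Cytotoxicity tracked by SRB total-protein staining in parallel cultures at biomarker time.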

The nature of assay [9]: ATG_NF_kB_CIS: Attagene CIS-FACTORIAL HepG2 Assay for human Nuclear Factor Kappa B (NF-kB) (AID 2282991). The conditions noted are these: HepG2 Attagene cis-factorial NF-kB reporter mRNA; actives raise or lower the signal. The method in brief: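 Multiplexed cis-reporter assay in transiently transfected HepG2. 24 h treatment; RNA isolated, RT-PCR, labelled fragments resolved by CE. DMSO baseline.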

A short description of assay [10]: BSK_3C_TissueFactor: BioMAP Diversity Plus: 3C Assay for Tissue Factor Biomarker Activity (AID 2282997). The conditions noted are these: BioMAP 3C HUVEC, tissue factor biomarker readout; actives raise or lower the signal. An outline of the steps: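 Dosing of human umbilical vein endothelial cells preceded a 24 h incubation. Tissue Factor was then read by ELISA, with increases and decreases both scored relative to DMSO controls.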

Sequence of Myc proto-oncogene protein (Homo sapiens) (P01106 whole entry, looked up): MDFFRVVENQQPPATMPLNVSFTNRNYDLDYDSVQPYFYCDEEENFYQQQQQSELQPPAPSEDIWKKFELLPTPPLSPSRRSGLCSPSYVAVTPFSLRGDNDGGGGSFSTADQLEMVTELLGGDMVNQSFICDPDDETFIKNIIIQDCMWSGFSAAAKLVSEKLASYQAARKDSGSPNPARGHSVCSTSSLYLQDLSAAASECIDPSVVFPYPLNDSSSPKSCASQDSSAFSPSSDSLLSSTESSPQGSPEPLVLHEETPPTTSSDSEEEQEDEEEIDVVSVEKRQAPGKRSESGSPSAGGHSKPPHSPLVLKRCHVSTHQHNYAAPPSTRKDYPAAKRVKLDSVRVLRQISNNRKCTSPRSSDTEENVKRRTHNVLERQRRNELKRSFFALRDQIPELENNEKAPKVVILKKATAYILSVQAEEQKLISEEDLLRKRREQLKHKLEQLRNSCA
Sequence of Cellular tumor antigen p53 (Homo sapiens) (P04637 whole entry, looked up): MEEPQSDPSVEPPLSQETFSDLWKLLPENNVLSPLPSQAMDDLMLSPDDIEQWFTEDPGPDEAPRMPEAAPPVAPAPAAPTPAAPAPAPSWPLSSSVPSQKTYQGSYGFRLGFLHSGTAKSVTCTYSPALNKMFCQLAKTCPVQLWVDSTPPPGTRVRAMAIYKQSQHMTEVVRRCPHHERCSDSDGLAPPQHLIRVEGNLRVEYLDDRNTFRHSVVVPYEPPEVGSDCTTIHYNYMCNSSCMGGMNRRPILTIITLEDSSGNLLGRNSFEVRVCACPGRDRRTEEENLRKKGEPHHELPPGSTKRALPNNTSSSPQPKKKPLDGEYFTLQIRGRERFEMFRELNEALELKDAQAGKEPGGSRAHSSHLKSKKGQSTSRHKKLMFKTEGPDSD
Sequence of Nuclear respiratory factor 1 (Homo sapiens) (Q16656 whole entry, looked up): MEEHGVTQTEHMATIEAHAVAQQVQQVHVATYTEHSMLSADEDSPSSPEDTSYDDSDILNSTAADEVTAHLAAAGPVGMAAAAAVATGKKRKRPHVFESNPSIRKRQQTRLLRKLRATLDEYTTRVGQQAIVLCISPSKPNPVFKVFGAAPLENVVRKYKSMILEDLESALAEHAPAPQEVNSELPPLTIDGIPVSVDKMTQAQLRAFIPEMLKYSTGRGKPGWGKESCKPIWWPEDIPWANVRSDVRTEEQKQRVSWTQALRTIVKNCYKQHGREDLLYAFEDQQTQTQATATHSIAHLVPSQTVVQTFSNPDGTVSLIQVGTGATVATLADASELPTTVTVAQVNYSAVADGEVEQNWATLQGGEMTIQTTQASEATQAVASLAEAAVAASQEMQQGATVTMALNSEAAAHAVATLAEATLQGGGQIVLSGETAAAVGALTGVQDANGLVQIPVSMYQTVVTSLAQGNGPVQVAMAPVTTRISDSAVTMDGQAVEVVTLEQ

As to `C=C(C)C1CC=C(C)CC1` (stereo not given), the molecule was classed as inactive in assay [1], in [2], in [3], in assay [4] and in assay [5].

Turning to `O=c1c(O)c(-c2ccc(O)cc2O)oc2cc(O)cc(O)c12`, the molecule was classed as inactive in [1], in assay [2], in [3], in assay [4], in assay [5] and in assay [6].

With `CCCCC/C=C\C/C=C\CCCCCCCC(=O)O`, the outcome in assay [1], in [3] and in assay [5] was inactive. Moreover, the figures for the AC50 in [2] and in [4] were 163 µM (active) and 51.6 µM (active), respectively.

`CC1=CCC(C(C)C)C=C1` (stereo not given): the molecule was called inactive in assay [1], in assay [2], in [3], in [5] and in assay [6]. Further, the AC50 in assay [4] was 25.3 µM (active).

Regarding `CC(c1cc(C(C)(C)C)cc(C(C)(C)C)c1O)c1cc(C(C)(C)C)cc(C(C)(C)C)c1O`, the call in assay [1], in assay [2], in assay [3], in [5], in assay [6] and in assay [7] was inactive. Also, in [8], the outcome was inactive.

On to `Cc1cc(=O)[nH]c(=O)[nH]1`, for which the molecule was classed as inactive in assay [1], in assay [3], in [9], in [4] and in assay [5].

As for `Nc1cccc(N)n1`, the call in [1], in assay [2], in assay [3], in assay [4], in [5] and in [10] was inactive. Further, the outcome in assay [7] and in assay [8] was inactive.

With `CC/C=C\CCOC(=O)c1ccccc1O`, the molecule was classed as inactive in [1], in [2], in assay [3] and in [5]. Besides, the AC50 in [4] was 100 µM (active); in assay [10], 25.4 µM (active); in [7], 31.8 µM (active); in [8], 30.1 µM (active).

On to `C=CC(=O)NC(C)(C)C`, for which the call in assay [1], in assay [2], in [3], in assay [5], in assay [7] and in [8] was inactive.

For `CN(C)c1ccc2nc3ccc(=[N+](C)C)cc-3sc2c1`, the AC50 is 15 µM (active) in assay [1] and 2.2 µM (active) in assay [4]. For the same molecule, the molecule was classed as inactive in assay [2], in assay [3], in assay [5] and in assay [6].

As to `CCC1COC(=O)O1` (stereo not given), the call in assay [1], in assay [2], in assay [3], in assay [5] and in [6] was inactive.

As for `NNS(=O)(=O)c1ccc(Oc2ccc(S(=O)(=O)NN)cc2)cc1`, the molecule was classed as inactive in assay [1], in assay [2], in [3] and in [5].

As for `CCCc1ccc(O)c(OC)c1`, the molecule was classed as inactive in assay [1], in assay [2], in assay [3], in assay [5] and in assay [6]. Besides, the AC50 in [4] was 28.8 µM (active).

Regarding `CC1=CC=C(C(C)C)CC1`, the outcome in [1], in assay [2], in assay [3], in [5], in assay [6] and in assay [7] was inactive. Further, the result in assay [8] was inactive. The half-maximal activity concentration (AC50) in assay [4] is 152 µM (active).

On to `O=C(O)C1CCC(C(=O)O)CC1` (stereo not given), for which the molecule was called inactive in [1], in assay [2], in [3] and in assay [5].

Take `CC(C)C(=O)OCCc1ccccc1`: the call in [1], in [2], in assay [3], in assay [4], in [5] and in assay [7] was inactive. Also, in assay [8], the outcome was inactive.

Consider `O=C1CCCCCCCCCCCN1`, for which the outcome in assay [1], in assay [2], in assay [3], in [4], in assay [5] and in [7] was inactive. For the same molecule, the outcome in assay [8] was inactive.

Take `O=C1CCCCCCCCCCC1`: the molecule was called inactive in [1], in [2], in [3], in assay [4], in [5] and in [10]. The result in [7] and in assay [8] was inactive.

As to `COc1nccnc1CC(C)C`, the outcome in assay [1], in assay [3], in assay [9], in assay [4] and in assay [5] was inactive.

In the case of `CCCCOC(=O)C(C)CC` (stereo not given), the result in assay [1], in assay [2], in [3], in assay [5] and in assay [6] was inactive.

For the molecule `CCCCCCCCC(CO)CCCCCC` (stereo not given), the AC50 in assay [1] was 117 µM (active); in assay [3], 179 µM (active); in [4], 81.3 µM (active). Further, the result in [2], in assay [5], in [7] and in assay [8] was inactive.

As to `COc1ccc(C(=O)c2ccccc2)c(O)c1`, the outcome in [1], in [2], in assay [3], in assay [5], in [6] and in assay [10] was inactive. The result in assay [7] and in [8] was inactive. Further, the half-maximal activity concentration (AC50) in assay [4] was 100 µM (active).

Regarding `Clc1cc(Cl)c(Cl)c(Cl)c1Cl`, the result in assay [1], in assay [2], in assay [3], in [4], in assay [5] and in assay [6] was inactive. The result in assay [7] and in assay [8] was inactive.

For the molecule `C=CC(=O)NCOCCCC`, the call in assay [1], in assay [2], in [3], in [5], in assay [7] and in assay [8] was inactive. The AC50 in assay [4] was 66.5 µM (active).

With `O=C(Oc1ccccc1)c1ccccc1O`, the molecule was classed as inactive in [1], in assay [2], in assay [3] and in assay [5].

Turning to `C=CC(=O)OCCCCCCOC(=O)C=C`, the molecule was called inactive in assay [1], in [2] and in assay [3]. Besides, the AC50 in assay [4] was 6.61 µM (active); in assay [5], 26.2 µM (active); in assay [6], 174 µM (active); in [7], 20 µM (active); in assay [8], 10.4 µM (active).

Take `CCCCCCCCCCCC(=O)N(C)CC(=O)O`: the call in [1], in [2], in assay [3], in [5], in assay [7] and in [8] was inactive. The AC50 in assay [4] was 97.5 µM (active).

With `c1ccc2c(c1)[nH]c1ccccc12`, the molecule was called inactive in assay [1], in assay [2], in assay [3], in assay [4], in [5] and in assay [6]. Further, the result in assay [10], in [7] and in [8] was inactive.

The values are drawn from PubChem BioAssay (EPA / NIEHS).
